# HPGD block: HPGD (human) dehydrogenase inhibition; P15428; purified HPGD, NADH fluorescence kinetic, PGE2 substrate; Potency, µM, for inactives: at the highest dose activity change, negative = inhibition, hits mostly inhibitors; 150,000 tested, 4.3% active; AID 894; note: potency is the fitted concentration of half-maximal effect; % is set by controls: 0 for no effect and ±100 for the full control effect
#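 NADH formation kinetics: reaction with 30 uM PGE2 and 1 mM NAD+ (final), 20 nM enzyme, Tris-HCl pH 8 with Tween 20, after 15 min compound preincubation at room temperature. Fluorescence change, last versus first of five reads.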
# CBFb RUNX1 block: inhibitors of human CBF-beta and RUNX1 interaction | Potency, µM (titrated, usually from 59.8 µM), without a hit: top-dose activity, negative = inhibition, most hits filed as inhibitors | 230,000 tested, under 10 active | AlphaScreen CBFb-His/RUNX1-biotin binding, biochemical | Q01196+Q13951; active = well fitted curve in the direction sought with a large enough effect; inconclusive = small, poorly fitted or top-dose-only effect, or another doubt; inactive = no such curve, though single readings can be large; an effect the other way counts as inactive or inconclusive; note: % of control where 0% means no effect
# Target sequence (Q01196 whole entry, looked up): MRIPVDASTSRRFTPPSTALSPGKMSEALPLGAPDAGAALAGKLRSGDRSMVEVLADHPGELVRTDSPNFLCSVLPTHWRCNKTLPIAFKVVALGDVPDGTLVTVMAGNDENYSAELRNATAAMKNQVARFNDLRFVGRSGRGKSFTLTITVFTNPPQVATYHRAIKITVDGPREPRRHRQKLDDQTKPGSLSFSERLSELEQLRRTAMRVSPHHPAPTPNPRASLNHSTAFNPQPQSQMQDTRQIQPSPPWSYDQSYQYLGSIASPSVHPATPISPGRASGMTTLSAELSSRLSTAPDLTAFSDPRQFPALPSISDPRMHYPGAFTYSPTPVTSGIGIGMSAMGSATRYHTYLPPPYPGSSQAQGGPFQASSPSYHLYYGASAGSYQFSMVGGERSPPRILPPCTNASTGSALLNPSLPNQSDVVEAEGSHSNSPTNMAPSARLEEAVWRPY
# Target sequence (Q13951 whole entry, looked up): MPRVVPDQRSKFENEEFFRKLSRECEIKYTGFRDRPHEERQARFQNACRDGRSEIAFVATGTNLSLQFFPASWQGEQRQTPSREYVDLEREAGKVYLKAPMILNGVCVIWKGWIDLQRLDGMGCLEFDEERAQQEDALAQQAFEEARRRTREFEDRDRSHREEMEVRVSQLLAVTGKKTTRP
#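 CBFb-His/RUNX1-biotin, 30 nM each, preincubated 20 min RT; compound 15 min RT; Ni + streptavidin beads 50 ng each, 90 min RT; AlphaScreen read.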
# HTT cytoprotect: Huntington cell model cytoprotection by ATP luminescence | 230,000 tested, 0.14% active | Potency, µM (doses to about 56.4 µM), for the others: cytoprotection (ATP increase), most hits filed as activators | PC12 HTT-Q103 induced, cytoprotection, ATP luminescence, 40 h; active = well fitted curve in the direction sought with a large enough effect; inconclusive = small, poorly fitted or top-dose-only effect, or another doubt; inactive = no such curve, though single readings can be large; an effect the other way counts as inactive or inconclusive; note: potency is the fitted concentration of half-maximal effect; % of control where 0% means no effect; nearly all actives have a fitted effect of over 45% in size
#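 Compounds were screened for protection of PC12 cells against cell death after tebufenozide induction (100 nM final) of mutant Huntingtin exon 1 (Q103) fused to GFP.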
# ALDH1A1 inh: blocks purified human ALDH1A1 activity | P00352 | Purified ALDH1A1, NADH fluorescence, propionaldehyde substrate | Potency, µM (doses to about 75.3 µM), without a hit: at the highest dose activity, negative = inhibition, actives largely listed as inhibitors | 220,000 tested, 7.3% active | AID 1030;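 note: potency is the fitted concentration of half-maximal effect; plate controls were no enzyme wells and a reference inhibitor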
# HttQ103 aggreg: inhibitors of mutant huntingtin aggregate formation in PC12 cells. PC12 HttQ103-GFP aggregates, Acumen cytometry, 40 h. Potency, µM (highest dose often 46.1 µM), inactives show at the highest dose activity change, negative = inhibition, hits mostly inhibitors. 220,000 tested, 1.1% active. AID 1688; active = well fitted curve in the direction sought with a large enough effect; inconclusive = small, poorly fitted or top-dose-only effect, or another doubt; inactive = no such curve, though single readings can be large; an effect the other way counts as inactive or inconclusive; note: potency is the fitted concentration of half-maximal effect; % is set by controls: 0 for no effect and ±100 for the full control effect; nearly all actives have a fitted effect of over 60% in size
#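 PC12 cells stably carrying ecdysone-inducible HTT exon 1 Q103–GFP were induced with tebufenozide (100 nM final) and treated with library compounds in titration. GFP aggregates in lysates were counted by laser scanning cytometry.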
# KDM4E inh: JMJD2E (human) inhibition; B2RXH2; Potency, µM (titrated, usually from 57.1 µM), without a hit: at the highest dose activity change, negative = inhibition, hits mostly inhibitors; AID 2147; 230,000 tested, 1.6% active; JMJD2E catalytic domain, FDH-coupled NADH fluorescence (FDH is formaldehyde dehydrogenase);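 note: potency is the fitted concentration of half-maximal effect; 0% = wells with enzyme and -100% = buffer wells without enzyme; nearly all actives have a fitted effect of over 50% in size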
# The depositor's hits bear a star; ? = inconclusive; . = no result given; [ ] = another dose, or the depositor's remark. Rows were chosen to be rich in hits. Some 9.8% of all compounds tested hit in one or more screens of this group. Unless noted, calls come from the whole dose curve; as a rule, active = well fitted inhibition curve with a large enough effect (not every such curve was filed as active); inconclusive = small, poorly fitted or top-dose-only effect, or another doubt; inactive = no such curve, though single readings can be large or run the other way.
SMILES,HPGD block,CBFb RUNX1 block,HTT cytoprotect,ALDH1A1 inh,HttQ103 aggreg,KDM4E inh
Cc1ccc(C)n1-c1ncn[nH]1,-24%,0%,1%,?,9%,0%
COC(=O)c1c(NC(=O)CC2SC(N)=NC2=O)sc2c1CCCC2 (stereo not drawn),-15%,-7%,-7%[10 µM],25µM*,?,0%
O=C1c2ccsc2SCCN1Cc1ccccc1,.,4%,10%[10 µM],-6%,-8%[9.22 µM],9%
COC(=O)c1ccc(Cn2c(O)c(N=NC(N)=S)c3ccccc32)o1,.,?,10%[10 µM],.,-14%[9.22 µM],0%
CN(C)c1ccc(/C=C/C(=O)c2cccc(Br)c2)cc1,-29%,?,4%,7.1µM*,1%,4%
CCCOc1ccc(C(=O)OCCN(CC)CC)cc1N,-10%,9%[21.7 µM],16%[40.3 µM],3%[20.9 µM],.,-5%[25.5 µM]
CC(C)(C)OC(=O)NCCCC[C@H](NC(=O)c1nc[nH]c1C(=O)NC1CCN(C(=O)OC(C)(C)C)CC1)C(=O)OC(C)(C)C,.,5%,-10%[10 µM],.,-14%[9.22 µM],2%
NNC(=O)c1ccc(COc2ccc3c(c2)CCC3)o1,-1%,-7%,10%[10 µM],7.9µM*,?,30%
COc1ccc(CNC(=O)C/C(C)=N/NC(=O)C(c2ccccc2)c2ccccc2)cc1,-1%,3%,-18%,22µM*,-7%,15%
O=C(CSc1c(Cl)cccc1Cl)N1CCC(c2nc3ccccc3s2)CC1,-3%,-1%,-53%,?,11µM*,-3%
CCOC(=S)SCc1cn2cccc(C)c2n1,.,5%,1%,?,5%,-7%
O=C(CSc1ccc(-c2cccs2)nn1)NCc1ccccc1Cl,32µM*,-2%,8%[10 µM],0%,16%,4%
O=C(c1ccc2c(c1)OCO2)N(c1ccc(Cl)cc1)C1C=CS(=O)(=O)C1 (stereo not drawn),3%,3%,-2%,14%,-9%,1%
COC(=O)c1ccc(N2CCCCC2)c(NS(=O)(=O)c2ccc(C)cc2)c1,-12%,4%,-7%,7.9µM*,14%,?
O=C(O)CNC(=S)N(Cc1cccs1)C1CCCCC1,-9%,8%,-12%[10 µM],-7%,-3%,-6%
O=C1C=C(O)c2ccccc2C1=O,?,-27%,-65%,16µM*,.,?
CCOc1cccc(N2C(=O)CC(N3CCN(c4nc5ccccc5s4)CC3)C2=O)c1 (stereo not drawn),-4%,0%,2%,-13%,4%,7%
S=c1[nH]nc(Cc2ccc(Br)cc2)n1/N=C/c1ccc(Cl)cc1,.,-26%,-13%,28µM*,10%,-14%
COc1ccc(OC)c(-c2oc3ccccc3c(=O)c2O)c1,-23%,3%,-21%,0%,?,?
CCOC(=O)C1=C(Cc2ccc(OC)cc2)C(=O)c2ccccc2C1=O,32µM*,-5%,-26%,?,?,?
O=C(Nc1nnc(-c2ccco2)o1)c1ccc([N+](=O)[O-])s1,.,-15%,-173%,?,11µM*,?
CCOC(=O)c1sc(Nc2ccc(OCC)cc2)nc1C,.,7%,0%[10 µM],5%,8%[9.22 µM],?
Cc1cc(F)ccc1S(=O)(=O)Nc1ccccc1C(=O)NCc1cccnc1,.,0%,-10%,?,0%,?
Cc1cc(F)c(F)c(C(=O)N2C(C)CCCC2C)c1Cl (stereo not drawn),.,4%,.,4%,.,-1%
O=C(OC(C(=O)NCc1ccc2c(c1)OCO2)c1ccc(Cl)cc1)c1ccco1 (stereo not drawn),28µM*,0%,14%,14µM*,-18%,-5%
SMILES,HPGD block,CBFb RUNX1 block,HTT cytoprotect,ALDH1A1 inh,HttQ103 aggreg,KDM4E inh
CCOC(=O)Nc1ccc2nc(N3CCCCCC3)sc2c1,.,7%,-36%[10 µM],.,-4%[9.22 µM],-3%
O=C(NC1CCCCC1)c1sc(N2CCOCC2)nc1-c1ccccc1,28%,3%,.,?,?,-4%
Clc1cc(Cl)cc(Cl)c1,1%,0%[21.7 µM],22%,3%,.,.
CC(C)(C)c1ccc(OCCNC(=O)Cc2ccc(F)cc2)cc1,-9%,8%,-7%[10 µM],16%,6%,8%
O=C(Nc1ccccc1)N1CC2(CCN(C(=O)c3ccco3)CC2)C1,-9%,.,?,2%,.,.
CCOCCCNS(=O)(=O)c1ccc(OC)c(Cl)c1Cl,-14%,2%,-5%[10 µM],2.2µM*,14%,7%
COc1ccc(CNC(=O)C(C)Sc2ccc(C)cc2)cc1 (stereo not drawn),.,6%,-34%,14µM*,-10%[9.22 µM],-12%
Cc1nc2ncnn2c(C)c1CCC(=O)Oc1ccccc1,-1%,5%,-5%,-12%,7%,0%
CSC1=NNC(c2ccc(C(C)(C)C)cc2)=NN1,.,3%,-14%[10 µM],.,7%[9.22 µM],3%
COC(=O)/C(=C1/Oc2cc(C)oc(=O)c2S1)C(F)(F)F,7.9µM*,4%,-80%[10 µM],0%,?,-3%
Cc1ccc(C(=O)N2CC(C(=O)O)C2)cc1,.,-3%,-8%[10 µM],-2%,25%,9%
C=CCn1c(NC(=O)c2ccccc2)c(C#N)c2nc3ccccc3nc21,.,.,-25%[10 µM],.,.,.
CCCn1c(SCC(=O)NCc2ccc(C)cc2)n[nH]c1=O,.,1%,.,19%,18%,-3%
Cc1ccc(C)c2[nH]c(=O)c(CCNC(=O)c3ccco3)cc12,.,10%,-17%,?,6%,?
CCOc1ccc(N=Nc2c(=O)[nH]n3c(=O)cc(C)[nH]c23)cc1,40µM*,-22%,-72%,-2%,-3%,-11%
CC1(C)Cc2c(C#N)c(N3CCN(C(=O)c4ccccc4)CC3)nc(Cc3ccccc3)c2CO1,?,6%,-23%,?,22µM*,?
CCOC(=O)C1C(=O)C=C(c2cccc(NS(C)(=O)=O)c2)CC1c1ccco1 (stereo not drawn),-22%,7%,-28%[10 µM],20µM*,-7%,2%
COc1ccccc1-c1nc(SCC(=O)N(C)c2ccccc2)c2c(=O)n(C)c(=O)n(C)c2n1,.,-8%,-27%,-2%,5%,10%
CSc1nnc(-c2ccccc2N=Cc2c(C)[nH]n(-c3ccc4ccccc4c3)c2=O)c(=O)[nH]1,18µM*,-12%,-89%,?,19%,8%

# Bioassay records deposited in PubChem BioAssay by National Center for Advancing Translational Sciences (NCATS).
